Source: ChEMBL document CHEMBL4513216, “Probing the Open Global Health Chemical Diversity Library for Multistage-Active Starting Points for Next-Generation Antimalarials” (ACS Infect Dis, 2020)
Hit rate of the full screen: of about 69,000 compounds, about 8,600 (12%) showed an effect of 50% or more. The sample as a whole holds a higher share of strong results than the screen did.

system: Plasmodium berghei; experiment: Screen against P. berghei liver stage (PbLuc), transformed with Luciferase, at 10uM; type: functional, HepG2; settings: tested at 10 uM

Structure (SMILES)	INHIBITION [%]
CC1Cc2ccccc2N1Cc1occc1C(=O)NCC(=O)N(C)C (configuration not stated)	53.9
CCn1c(CN2CCN(C(=O)C3CCC3)CC2)nc2c(F)cccc21	18.04
COc1cc(NCc2ccccc2-n2cncn2)nc(N)n1	-2.43
Cc1cc(C(=O)NCc2ccc(F)cc2)c2c(C3CCCN3)noc2n1 (configuration not stated)	31.7
Fc1ccccc1CN1C[C@@H]2OCCN(c3ncccn3)[C@@H]2C1	42.7
O=C(NCC(F)(F)F)C1CSCN1S(=O)(=O)c1cccc(F)c1 (configuration not stated)	-16.6
Cn1cnnc1SCC(=O)NC1CC(=O)N(CCc2cccc(Cl)c2)C1 (configuration not stated)	6.29
Cc1nc(C(=O)N2CCCC(c3cccc(-n4ccnc4)n3)C2)co1 (configuration not stated)	29.6
c1cnc(N2CCC(NCc3cnc(C4CCC4)s3)CC2)nc1	-22
Cc1nnsc1C(=O)NCc1cccnc1N1CCc2ccccc2C1	5.8
CC(=O)N1CCCC1C(=O)NCCOc1c(C)cccc1C (configuration not stated)	-57.4
CN(C)c1ncc2c(O)nc(C3CCNCC3)cc2n1	-9.51
COc1ccc(-c2cc3nn(CC(=O)NC(C)C)c(=O)n3c(C)n2)cc1	53.2
Cc1ccnn1CCC(=O)N1CCCC1c1cc2cccnc2[nH]1 (configuration not stated)	6.26
Cc1cnc(N2C[C@H]3CN(Cc4csc(C)n4)C(=O)[C@H]3C2)nc1	31.4
Cc1noc(C)c1CC(=O)N1CC[C@@](C)(O)[C@H](Oc2ccccc2)C1	41.55
CCc1cnc(N)nc1N(C)CCc1cnn(C)c1	2.84
OC1(CN2CCCC2)COCCN(c2ncnc3[nH]cnc23)C1 (configuration not stated)	56.1
CC(C)C[C@H](N)C(=O)N1CC2(CCNCC2)c2cc(Cl)ccc21	-28.2
COc1c(CNCc2ccc(C(=O)N(C)C)cc2)c(C)nn1C	56.3
COc1ccc(C(=O)N2C[C@@H]3CC[C@H]2CN(C)C3)cc1Cl	32.3
CCSc1cc(C(=O)NC2CCN(C(=O)c3ccccc3)CC2)ccn1	33.4

Structure (SMILES)	INHIBITION [%]
NC(=O)NCCC(=O)N1CCC(c2cc(Cc3ccccc3)n[nH]2)CC1	-5.22
CCOc1c(Cl)cc(/C=C/c2ncc(C(=O)O)s2)cc1OC	7.27
O=C([C@H]1C[C@H]2OCC[C@H]2N(Cc2ccoc2)C1)N1CCCO1	19.4
Clc1cc(NCc2ncc[nH]2)nc2[nH]ccc12	-19.8
CC(=O)NCC1CCN(CC2CCOc3ccccc3C2)CC1 (configuration not stated)	37.8
NC(=O)c1cc2c(nc1Oc1cccc(CN3CCCC3)c1F)CCC2	62.1
N#Cc1ccc(OCCN2CCNC(=O)C2c2cccs2)cc1 (configuration not stated)	3.04
CCc1noc(CS(=O)(=O)CC=C(C)C)n1	21.9
O=C(Nc1ccc(CCN2CCC(O)CC2)cc1)C1CCCCC1	29.2
O=C(c1ccc2cc[nH]c2c1)N1CCC(Nc2cccnn2)CC1	11.4
Cc1ccccc1CCNC(=O)C1CC(=O)N(CC(F)(F)F)C1 (configuration not stated)	55.5
CC(=O)NCCC1CCCCN1S(=O)(=O)c1ccc2ccccc2c1 (configuration not stated)	29
O=C(CN1CC(n2cccn2)C1)NCCCN1CCCC1=O	28.8
O=C(c1ncccn1)N1CCC[C@]2(C[C@H](OCC3CC3)CO2)C1	40.4
CC(C)c1ccc(CC(=O)N2CCCC3(CN(C)C(=O)O3)C2)cc1 (configuration not stated)	24.3
CC(C)Oc1cccc(C(=O)Nc2nncs2)c1	-16.8
Cc1nc(C)n(CC2CCCN2CC(=O)NC2CCOCC2)n1 (configuration not stated)	38.5
CCCn1cc(C(=O)n2nc(C)cc2C)c(S(=O)(=O)N2CCSCC2)n1	0
CCC(=O)Nc1cccc(OCC(=O)N(C)Cc2nccn2CC)c1	66.1
CC(Cn1ccnc1)NC(=O)N1CCN(Cc2cccnc2)CC1 (configuration not stated)	31.8
CC(C)(C)SCCN1CC(=O)N2CC[C@@H](O)C[C@H]2C1=O	11.265
O=C(NCCC1CCN(CC(F)(F)F)CC1)C1COCCO1 (configuration not stated)	21.8

Structure (SMILES)	INHIBITION [%]
CCO[C@@H]1CN(S(=O)(=O)c2cn(C)cn2)[C@@H]2CCCO[C@@H]21	2.79
OC1(CN2CCN(c3cccc(C(F)(F)F)c3)CC2)CNCCOC1 (configuration not stated)	41.5
CC1(C)CC(=O)c2cnc3nc(N4CCOCC4)nc(O)c3c2C1	-42.5
Cc1nc(-n2nc(-c3cccs3)cc2N)[nH]c(=O)c1C	50.9
CS(=O)(=O)N[C@H]1CCO[C@]2(CCN(CC3CCOCC3)C2)C1	-44.4
CCN(CC)CCNC(=O)CCc1c(C)nn(-c2cccc(Cl)c2)c1C	48
Cc1cnc(N2C[C@H]3C[C@H](C(=O)N4CCN(C)CC4)N(C)[C@H]3C2)nc1	-18.2
CCn1c(Cn2cncn2)nnc1C1CCN(Cc2cccnc2)CC1	-50.8
Cc1cnn(CC2CN(c3nnc(C)c(C)c3C#N)CCO2)c1 (configuration not stated)	15.635
Cn1ccc(CN2CCC(OCc3ccccc3)CC2)cc1=O	3.15
CNC(=O)N1CCc2cc(C(=O)NCC3CC3)c(NC(C)C)nc2CC1	-114
Cc1ccc(C(=O)N(Cc2ccc(F)cc2)C2CC2)c(=O)[nH]1	-37.8
O=C(CC1CCCC1)NCCn1ccc(-c2ccncc2)n1	36.3
CCn1nc(CNC(C)(C)CO)c(-c2ccccc2)n1	20.9
CO[C@H]1CC[C@H]2[C@H]1OCCN2C(=O)c1nn(C)c2ccccc12	47.4
O=C(c1ccncc1)N1CCCn2nnc(COCCO)c2C1	29.8
CNS(=O)(=O)c1cccc(C(C)NCc2ccncc2)c1 (configuration not stated)	32.9
CC(C)Oc1ncnc2c1CCN(Cc1cccs1)CC2	40.7
CN(C)C1(C(=O)NC2CCC(Oc3ccccc3C#N)CC2)CCC1 (configuration not stated)	67.4
CCn1cnnc1CNC(=O)NCC(C(C)C)N1CCOCC1 (configuration not stated)	56.8
Cc1n[nH]c(CN2CCN(CC3CC3)[C@@H]3CS(=O)(=O)C[C@@H]32)n1	55.9
O=C(c1ccnnc1)N1C[C@@H]2CN(c3ncccn3)C[C@@H]2C1	21.7

Structure (SMILES)	INHIBITION [%]
CC(=O)N1CCN(Cc2coc(-c3cccc(F)c3)n2)CC1	-14.7
CNC(=O)[C@@H](c1ccccc1)N1CCC[C@H]1C(=O)NC1CCCCC1	30.9
Cc1cc(C(=O)N2CCc3c(CN(C)C)nn(C)c3C2)[nH]n1	13.7
CC(=O)N1CCN([C@@H]2CN(C(=O)c3ccccc3)C[C@H]2O)CC1	11.8
CCCNC(=O)c1c(-n2cnnn2)sc2c1CCC2	26.1
Cc1occc1C(=O)N1CCC[C@]2(C[C@@H](OCc3ccccn3)CO2)C1	22.9
O=C(CC1Cn2ncnc2NC1=O)Nc1ccc(F)c(F)c1 (configuration not stated)	26.7
Cc1cc(C)cc(-c2ccc(CC3(C(=O)O)CCOCC3)cc2)c1	61.4
CC(C)(C)c1n[nH]cc1CNCC1CCN(CC(F)(F)F)C1 (configuration not stated)	-35.2
CC(C)c1nnc2n1CCN(Cc1nc3c(F)cccc3[nH]1)C2	-65
CCN(CC)Cc1cc(C(=O)N2CCCC(CC)(C(=O)O)C2)c(C)o1 (configuration not stated)	29.9
COCC(C)NC(=O)N1CCN(S(C)(=O)=O)CC1 (configuration not stated)	5.91
Cc1ccc(N2CCC(CCN3CCCC3=O)CC2)nn1	27.7
CC(O)CN1CCN(Cc2coc(-c3ccccc3Cl)n2)CC1 (configuration not stated)	-66.7
Cc1nc(CNC2CCN(Cc3ccccc3)C2)sc1C (configuration not stated)	47.9
Cc1ccc(-c2nc(CNC3CCc4ncnn4C3)co2)cc1 (configuration not stated)	12.7
Cc1nccc(C(=O)N2CCCC2c2noc(C(C)C)n2)n1 (configuration not stated)	22.6
COc1cccc(OCC2CCCN(C(=O)CCn3ccnc3)C2)c1 (configuration not stated)	82.2
Cc1nc(C2CCCN(C(=O)c3cc(C(C)(C)C)on3)C2)no1 (configuration not stated)	-21.8
CC(c1ccccn1)N(C)Cc1ccc(-n2cncn2)cc1 (configuration not stated)	28.5
Cc1noc(C)c1CN1C[C@@H](OCC(=O)N(C)C)[C@H]2OCCC[C@H]21	74.8
c1ncn(CC2CN(Cc3nc(-c4ccsc4)no3)CCO2)n1 (configuration not stated)	-3.165

Structure (SMILES)	INHIBITION [%]
COCCCN1CC2(CCN(Cc3ncc[nH]3)CC2)CC1=O	28.7
c1cnc(N2CCOC3(CCCN(c4cnccn4)C3)C2)nc1 (configuration not stated)	-13.7
Cc1cc(-c2cnc(C)nc2CN(C)C(=O)c2ccccn2)on1	18.3
CC(=O)Cn1c(C)cc(=O)c2cc(F)ccc21	82.4
CO[C@H]1CN(C(=O)OC(C)(C)C)CC1NCc1ccoc1 (some centres not stated)	66.5
CC1Cc2cc(-c3cncn3CC(=O)NC(C)(C)C)ccc2N1C (configuration not stated)	52
CCOCCCNC(=O)N(C)Cc1ccc(SC)c(OC)c1	12.6
CCC(C)(CC(=O)OC)NCc1cc(C)on1 (configuration not stated)	56.6
OCCN1CCCCC1c1cc[nH]n1 (configuration not stated)	6.26
CN1CC2(CCCN(Cc3ccccc3OCC(=O)O)C2)OC1=O (configuration not stated)	1.37
CC(NC(=O)c1cccs1)C(=O)NS(=O)(=O)Cc1ccc(C#N)cc1 (configuration not stated)	53.3
CN(Cc1ccc(F)cc1)C(=O)NCc1nnc2n1CCC2	-21.8
CS(=O)(=O)CCCSc1cccc(C#N)c1	-9.08
C[C@H]1C[C@@H]2CCN(Cc3nccs3)C[C@H]2O1	20.1
Cc1nn(C)c(C)c1C1CCCN1CC(=O)Nc1cc(C(C)C)no1 (configuration not stated)	-1.14
Cc1nc(C)n(C2CCCN(C(=O)c3c(C)nn4cccnc34)C2)n1 (configuration not stated)	26.4
CCCc1cc(CNC2CCN(c3cc(C(C)C)nc(C)n3)CC2)on1	61.3
Cc1c[nH]nc1C1CCN(C(=O)Cn2cccn2)C1 (configuration not stated)	-9.32
COc1cccc(CCC(=O)Nc2c(C)nn(C)c2C)c1OC	31
